This is part of a sample that, as a whole, favours compounds with a hit. Of some 79,000 tested, about 15% had one in any assay. Calls of active or inactive are those of the source. No stated cut-off is given here; in the data, active means growth inhibition above about 70%; inactive means the rest.
Experiments:
[1] = NCI Yeast Anticancer Drug Screen. Data for the rad50 strain (AID 155);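 further: 0% = growth of vehicle-only cultures of the same strain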; settings: S. cerevisiae rad50 strain growth inhibition; at 50.0 µM; stronger effect = higher value
Method in brief: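 A DNA repair-deficient yeast mutant serves as the test organism; compound-induced growth inhibition is calculated against vehicle-treated cells.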

[2] = NCI Yeast Anticancer Drug Screen. Data for the mec2-1 strain (AID 157); settings: S. cerevisiae mec2-1 strain, at 50.0 µM, stronger effect = higher value
Method in brief: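 Mutant yeast (mec2-1) grown with compound; growth inhibition relative to vehicle control reported.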

[3] = NCI Yeast Anticancer Drug Screen. Data for the sgs1 mgt1 strain (AID 161);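 further: 0% = growth of cultures given vehicle only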; settings: S. cerevisiae sgs1 mgt1 strain, at 50.0 µM, stronger effect = higher value
Method in brief: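 Growth of a repair-deficient yeast mutant was monitored after compound treatment and expressed as inhibition relative to vehicle-treated cultures.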

[4] = NCI Yeast Anticancer Drug Screen. Data for the cln2 rad14 strain (AID 165);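 further: 0% = growth equal to vehicle treated cultures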; settings: S. cerevisiae cln2 rad14 strain, at 50.0 µM, stronger effect = higher value
Method in brief: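 Readout is yeast growth inhibition versus vehicle-treated controls, using a strain with cln2 and rad14 alterations exposed to compound.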

[5] = NCI Yeast Anticancer Drug Screen. Data for the bub3 strain (AID 167); settings: S. cerevisiae bub3 mutant strain, at 50.0 µM, stronger effect = higher value
Method in brief: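 Inhibition values come from growth of compound-treated mutant yeast normalised to vehicle-treated controls.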

[6] = NCI Yeast Anticancer Drug Screen. Data for the mlh1 rad18 strain (AID 175); settings: S. cerevisiae mlh1 rad18 strain growth inhibition; at 50.0 µM; stronger effect = higher value
Method in brief: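 Genetically defined yeast (DNA repair-deficient) exposed to compounds; growth inhibition determined relative to vehicle.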

Measured: growth inhibition

CC(=O)OC(C)C1CCCC1OC(C)=O (stereo unspecified)
inactive: [1] -3.95% | [2] 9.2% | [3] -9.95% | [4] 5.75% | [5] -15.1% | [6] -22.5%

N#C/C(=N\NC(=O)c1cccs1)c1ccccc1Cl
inactive: [1] -5.65% | [2] 1.2% | [3] 8% | [4] -33.1% | [5] 9.7% | [6] 3.45%

CC(=O)NC(C=O)C(O)C(O)C(O)C(=O)O (stereo unspecified)
inactive: [1] 21.7% | [2] -11.4% | [3] 2.3% | [4] 23.1% | [5] 8% | [6] 10.5%

CC[N+](CC)(CCO)CCCCCCCCCC[N+](CC)(CC)CCO
inactive: [1] 29.6% | [2] -4.15% | [3] 10.6% | [4] -15.3% | [5] -1.15% | [6] 9.2%

CC(CNC(N)=O)(CNC(N)=O)c1ccccc1
inactive: [1] -4.75% | [2] -9.05% | [3] -11.8% | [4] -21.6% | [5] -0.45% | [6] -25.1%

CC(C)CC([N+](C)(C)C)P(=O)([O-])O (stereo unspecified)
inactive: [1] -4.4% | [2] 1.6% | [3] -4.7% | [4] -9.2% | [5] 20.9% | [6] -3.5%

C=CCNC(=S)/N=C/c1c(C(=O)OCC)[nH]n(-c2ccccc2)c1=O
inactive: [1] -27.8% | [2] -19.5% | [3] -44.8% | [4] -32.8% | [5] -26% | [6] -54.6%

COC(=O)C1CC2c3[nH]c4ccccc4c3CCN2C1 (stereo unspecified)
inactive: [1] -4.85% | [2] -8.25% | [3] -17.1% | [4] -11.4% | [5] -4.1% | [6] -10.5%

O=C1CCC(O)=C1O
inactive: [1] -7.75% | [2] -11.4% | [3] 2.3% | [4] 26.5% | [5] -2.35% | [6] -0.25%

O=C(c1ccccc1)N(N=C(c1ccc([N+](=O)[O-])cc1)c1ccc([N+](=O)[O-])cc1)c1ccccc1
inactive: [1] 24.7% | [2] 15.1% | [3] -6.6% | [4] -5.9% | [5] 5% | [6] 10.6%

NCC1OC(OC2C(CO)OC(OC3C(O)C(N)CC(N)C3OC3OC(CO)C(O)C(O)C3N)C2O)C(N)C(O)C1O (stereo unspecified)
inactive: [1] 33.8% | [2] -18.1% | [3] 1.85% | [4] 1.4% | [5] 27.6% | [6] 33.7%

COc1ccc(/C=N/NC(=O)c2ccc(N)cc2)c(OC)c1
inactive: [1] 5.7% | [2] 9.4% | [3] 10% | [4] -0.9% | [5] 14.2% | [6] 13%

CC1=C(C)C(N(C)C)CS(=O)(=O)O1 (stereo unspecified)
inactive: [1] 6.35% | [2] -18.4% | [3] -0.7% | [4] -47% | [5] -11.2% | [6] -7.9%

CCOC(=O)C1CN(C2CCCCC2)CCC1=O (stereo unspecified)
inactive: [1] -2.45% | [2] -26.6% | [3] 4.85% | [4] -37% | [5] 1.4% | [6] -24.4%

O=C(/C=C/c1cccc(O)c1)c1ccccc1
active: [6] 92%
inactive: [1] 29.4% | [2] 8.25% | [3] 38.4% | [4] 59.8% | [5] -5.6%

Cc1cc(NS(=O)(=O)c2ccc(Nc3c4ccccc4nc4c(C(=O)NCCN(C)C)cccc34)cc2)no1
inactive: [1] -37.8% | [2] 3.4% | [3] -41.5% | [4] 11.9% | [5] -22.7% | [6] -14.6%

O=C1CC2CCCCC2CC1c1ccc(OCc2ccccc2)c(OCc2ccccc2)c1 (stereo unspecified)
inactive: [1] -6.7% | [2] -0.25% | [3] 23.6% | [4] 9.1% | [5] -3.55% | [6] -13.7%

N#CCCC(C(=O)O)C(=O)CN1C(=O)c2ccccc2C1=O (stereo unspecified)
inactive: [1] 5.15% | [2] -7.95% | [3] 0.4% | [4] -7.75% | [5] 0.4% | [6] 7.6%

CC(=O)NC(CCCNC(=O)N(CCCl)N=O)C(=O)NCc1ccccc1 (stereo unspecified)
inactive: [1] -1.85% | [2] -16.5% | [3] 1.75% | [4] 23.3% | [5] 2.65% | [6] -13.6%

COc1ccc(I)cc1
inactive: [1] -1.85% | [2] -15.8% | [3] 3.65% | [4] -2.2% | [5] -3.5% | [6] 2.35%

Cc1ccc(C2=C(c3ccccc3)C(O)(c3ccccc3)C(c3ccccc3)=C2c2ccc(C)cc2)cc1
inactive: [1] -1.6% | [2] -20.1% | [3] -31.5% | [4] 15.8% | [5] 14.1% | [6] -12.7%

C/C(=N\N(C)C)c1sc(-n2nc(-c3ccccc3)cc2-c2ccccc2)nc1C
inactive: [1] 10.7% | [2] -10.2% | [3] 17.6% | [4] -8% | [5] 11% | [6] 8.75%

CCC1CC2CCC(c3cc4c(cc3OC)N(C)C3C(O)(C(=O)OC)C(OC(C)=O)C5(CC)C=CCN6CCC43C65)c3[nH]c4ccccc4c3CCN(C1)C2 (stereo unspecified)
inactive: [1] 2.65% | [2] 6.65% | [3] 12.4% | [4] -1% | [5] -3.35% | [6] 18.9%

C=C1CC/C=C(\C)CCC2C1CC2(C)C (stereo unspecified)
inactive: [1] -5.1% | [2] -17.1% | [3] 1.9% | [4] 12.2% | [5] 21.1% | [6] 10.9%

CCCN1C(=O)CC(NC(C)=O)C1=O (stereo unspecified)
inactive: [1] -2.85% | [2] 6.45% | [3] 8.1% | [4] -17.9% | [5] -5.85% | [6] 9.65%

CC(C)N(CC(=O)NC(=O)c1ccccc1)C(C)C
inactive: [1] -2.85% | [2] -6.45% | [3] -3.55% | [4] -32.9% | [5] 0.05% | [6] -2.6%

c1ccc(CNc2ncccn2)nc1
inactive: [1] 21.8% | [2] 7.45% | [3] 40.7% | [4] 7.35% | [5] -10% | [6] 11.4%

CC(C)CC(=O)CC(=O)C(C)(C)C.CC(C)CC(=O)CC(=O)C(C)(C)C.CC(C)CC(=O)CC(=O)C(C)(C)C.CC(C)CC(=O)CC(=O)C(C)(C)C.[Ce]
inactive: [1] 3% | [2] 19% | [3] 55.4% | [4] -16.1% | [5] 2.6% | [6] 47.1%

CCC1CC(=O)NC(=O)NC1=O (stereo unspecified)
inactive: [1] -4.6% | [2] 30.8% | [3] -3.75% | [4] 12.1% | [5] 7.2% | [6] 6.9%

O=C1CN(c2cccc(Cl)c2)C(=O)CN1/N=C/c1ccc(O)c(O)c1
inactive: [1] -29.1% | [2] 0.15% | [3] 3.45% | [4] -6.95% | [5] 46% | [6] -8.9%

CCOC(=O)/C=C(/O)CC(=O)OCC.[Cu+2]
inactive: [1] -11.8% | [2] -1.8% | [3] -5.7% | [4] -21% | [5] -17.1% | [6] -0.45%

CC1(C)Oc2ccc3c(=O)cc(-c4ccccc4)oc3c2C1C(=O)O (stereo unspecified)
inactive: [1] 4.7% | [2] -14.5% | [3] -18.6% | [4] -22.6% | [5] 9.7% | [6] -24%

Nc1ncnc2c1ncn2C1OC(C(O)CO)C(O)C1N (stereo unspecified)
inactive: [1] -15.7% | [2] -0.3% | [3] -13.7% | [4] -14.8% | [5] 0.55% | [6] -23.6%

COc1ccc(-c2cn3c(nc4ccccc43)c(C)n2)cc1
inactive: [1] -4.8% | [2] -3.15% | [3] 16.6% | [4] -17.9% | [5] 21% | [6] -11.3%

O=C1NC(=O)C(c2ccc(Br)c3ccccc23)=C1O
inactive: [1] 9.2% | [2] -4.75% | [3] 3.05% | [4] -44.5% | [5] -5.25% | [6] -6.25%

O=c1cc2n(c(=O)n1Cc1ccccc1)CCC2
inactive: [1] 10.9% | [2] 4.25% | [3] 1.55% | [4] 1.5% | [5] -3.9% | [6] -6%

COc1ccc(C2CCCCCC2OS(=O)(=O)c2ccc(C)cc2)c(OC)c1OC (stereo unspecified)
inactive: [1] 1.75% | [2] -4.55% | [3] -7.15% | [4] -14.8% | [5] 8.45% | [6] -9%

Fc1ccc(NC(=S)NCCN2CCCC2)cc1
inactive: [1] 3.9% | [2] 34.2% | [3] 8.1% | [4] 3.75% | [5] 12.8% | [6] -4.3%

Cc1ncc2c(n1)NC(c1ccc([N+](=O)[O-])cc1)NC2 (stereo unspecified)
inactive: [1] 0.45% | [2] -2.9% | [3] -16.6% | [4] -3.7% | [5] 14.7% | [6] -1.7%

COc1cc([N+](=O)[O-])cc2c1OC1(C=C2)Oc2ccccc2N1C (stereo unspecified)
inactive: [1] -36.1% | [2] -25.9% | [3] -16.3% | [4] -16.8% | [5] -22.9% | [6] -17.9%

Cn1c(-c2ccccc2)c2c(=O)oc3ccccc3c2c1-c1ccccc1
inactive: [1] -14.6% | [2] 8.8% | [3] 9.55% | [4] 1.8% | [5] 8.25% | [6] 19.1%

— PubChem BioAssay (NCI)
